Laboratory results: ChEMBL document CHEMBL3988442, “University of Dundee, Small-Polar-MMV Screening Library” (2021)
The campaign covered roughly 53,000 compounds. About 900 (1.7%) showed an effect of 50% or more. This is one part of a sample in which strong results are shown more often than they occur.

Tested on: Mycobacterium tuberculosis
Assay: Cornell - Phenotypic assay to identify agents that inhibit growth of Mycobacterium tuberculosis
Assay type: functional
Parameters: scale not given: direction of the effect not stated beside the values
Settings: 10 mM as filed; unlikely as a test dose

| Compound | Percent Effect [%] |
| --- | --- |
| CC(C)CN1C[C@H]2C[C@H](C(=O)Nc3cccnc3)[C@@H](C1)O2 | 6.477 |
| CN(C)c1cc2c(nn1)CCN(C(=O)C1Cc3ccccc3S1)C2 (stereo not drawn) | 54.31 |
| CN(Cc1ncc[nH]1)c1nc(-c2ccccn2)nc2c1CCNCC2 | 56.27 |
| Cc1ccnc(C2CCN(C(=O)c3cnn(C)c3)CC2)n1 | 19.18 |
| Cn1nnc(NCc2ccc(-c3ccc(Cl)cc3)o2)n1 | 60.16 |
| Cc1nn(C)cc1-c1cc(C(=O)NCC(C)(C)c2ccc(F)cc2)n[nH]1 | 61.27 |
| Cc1cccc(NC2CCN(C(=O)Nc3ccncc3)CC2)n1 | -35.06 |
| CC(C)CC(C)NC1CCN(c2cccc(-c3cscn3)c2)CC1 (stereo not drawn) | 2.317 |
| CS(=O)(=O)NCCCNC(=O)c1cnc(-c2ccsc2)s1 | -10.19 |
| CC(=O)N1CCOC(c2ccnc(N(C)C)n2)C1 (stereo not drawn) | 23.94 |
| COc1ccc(NC(=O)N2CCC(c3nnc[nH]3)CC2)cc1C | 16.56 |
| CCOCCC1(CNC(=O)c2ccsc2)CCC1 | 23.41 |
| Cc1cc(C)c2[nH]c(=O)c(CN3CCC(O)(CN(C)C)C3)cc2c1 (stereo not drawn) | 15.85 |
| CCc1nnc(CN(C)c2cc(C)nc3c(C)c(C)nn23)o1 | -22.97 |
| COc1c(CNCc2nnc3n2CCCCC3)c(C)nn1C.Cl | 31.65 |
| Cc1ccc(C(=O)Nc2nc(C)no2)cc1 | 27.63 |
| Cc1c(-c2nc3cc(S(=O)(=O)N4CCCC4)ccc3n2C)cnn1C | -4.812 |
| O=C(Nc1cccn(Cc2ccc(F)cc2)c1=O)c1cnc[nH]1 | 15.84 |
| COCCC(=O)NCc1ccc(-c2ncncc2C(=O)N(C)C)cc1 | 32.24 |
| O=C(NCCc1cc(N2CCOCC2)nc(N2CCCC2)n1)C1CC1 | 50.32 |
| O=C(Nc1cccnc1)[C@H]1C[C@H]2OCC[C@H]2N(Cc2ccc(F)cc2)C1.O=C(O)C(F)(F)F.O=C(O)C(F)(F)F | 11.11 |

| Compound | Percent Effect [%] |
| --- | --- |
| CN(Cc1cccc(F)c1)C(=O)CN1CCCC1CCc1ccccc1 (stereo not drawn) | 61.93 |
| Cc1nc(NCC2CCOCC2)cc(C2CCN2S(C)(=O)=O)n1 (stereo not drawn) | 10.58 |
| CC(=O)N1CC(c2n[nH]c3ncccc23)C1 | -13.82 |
| CCOc1ccc(NC(=O)Cn2cc(I)cn2)cc1 | 8.752 |
| Oc1cc(C2CCCN(Cc3cccs3)C2)nc(-c2ccccn2)n1 (stereo not drawn) | 76.98 |
| Cc1cc(C)c2cc(CNCc3ccc(C)o3)c3nn(C)c(=O)n3c2c1 | -2.639 |
| Cc1cc(N(C)C)nc(C2(C)CCCN2C(=O)c2cncnc2C)n1 (stereo not drawn) | -9.352 |
| CCn1cc(CN2C[C@@H]3CCCN3C[C@H]2CCSC)c(C)n1 | -15.91 |
| Oc1nc(N2CCOCC2)nc2c1CCN(Cc1cccc(F)c1)CC2 | -50.2 |
| Cc1nc(C)n(C2CCCN(C(=O)Cc3ccc4c(c3)CCC4)C2)n1 (stereo not drawn) | 13.58 |
| Cn1ccnc1-c1ccc(NC[C@H]2CCc3ccccc3O2)nn1 | 35.04 |
| Cc1cc(NC(=O)NCC(C)N2CCc3ccccc32)no1 (stereo not drawn) | 26.44 |
| CS(=O)(=O)c1ccccc1-n1cc(NC(=O)CC(F)(F)F)cn1 | 18.55 |
| CO[C@@H]1CC[C@@H](NS(=O)(=O)c2cn(C)nc2C)[C@H]1O | 50.32 |
| Cc1cc(CS(=O)(=O)C(C)C(=O)N(C)c2ccccc2)on1 (stereo not drawn) | -17.42 |
| Cc1cnn(CCNCc2ccc(OCc3ccncc3)cc2)c1 | -5.152 |
| Fc1ccccc1CN1CCCN(c2ncnc3[nH]ccc23)CC1 | 14.79 |
| COc1ncccc1CNCc1c(C)nn(C)c1N(C)C | -66.33 |
| CCCc1nc(CN(CCO)Cc2cc(Br)ccc2F)no1 | 55.91 |
| CN1CCC(c2cc(CCO)ncn2)C1 (stereo not drawn) | -9.182 |
| Cn1cc(-c2c(C#N)c(N)nc3c2CCc2[nH]ccc2-3)cn1 | 95.48 |

| Compound | Percent Effect [%] |
| --- | --- |
| CCOC(=O)c1n[nH]cc1-c1cncn1CC(C)n1nc(C)cc1C (stereo not drawn) | -15.99 |
| COc1ccccc1C(=O)N1CC(=O)N(CC(C)C)CC(O)C1 (stereo not drawn) | 11.6 |
| COc1ccccc1CNc1ncc(-c2cc(C)no2)c(C(C)C)n1 | 6.538 |
| NC(=O)CN1CC(c2nc(C3CC3)no2)C1.O=C(O)C(=O)O | -1.644 |
| O=C(O)C(F)(F)F.c1cnc(N2C[C@@H]3COC[C@]3(COCC3CCCC3)C2)nc1 | 53.05 |
| CCC1C(=O)NCCN1c1nccc(C)n1 (stereo not drawn) | -0.2663 |
| CC(C)C(Sc1nnnn1C1CC1)C(=O)NCc1ccccc1 (stereo not drawn) | -5.783 |
| Cc1cc(N[C@H]2CCCN(Cc3ccccc3)C2)n2nc(C)cc2n1 | -6.549 |
| C=C/C=c1\c(=C/C)oc2c(NCc3ccccc3)nc(CC)nc12 | 44.26 |
| CCOc1cc([C@@H]2N[C@H](c3nccs3)Cc3ccsc32)ccc1OC | 39.28 |
| CN(C)C(=O)CNC(=O)c1ccn(-c2ccc3ccccn23)n1 | 8.811 |
| Cc1ccc(S(=O)(=O)NC2=NCN(CCc3cccs3)CN2)cc1 | -5.965 |
| Cc1nn(CC(C)C)cc1S(=O)(=O)N(C)Cc1nonc1C | 22.09 |
| Cc1nc2c(Nc3ccc(C#N)cc3)nc(N)nc2n1C | 2.918 |
| COCC(O)CN(C)c1ccnc2cc(Br)ccc12 (stereo not drawn) | 6.843 |
| Cc1cc(C2CCCN(C(=O)COc3ccc(F)cc3)C2)n[nH]1 (stereo not drawn) | 21.79 |
| CCOCC(=O)Nc1nccn1Cc1ccc(Br)cc1 | 58.9 |
| COCCN1C(=O)CC[C@]12CC[C@@H](NC(=O)c1cnccn1)CC2 | 8.611 |
| CCCc1nnc(N2CCN(c3ccccc3F)CC2)o1 | -12.77 |
| Cc1cc(C(=O)N2CCN(c3ncc4c(n3)CCOC4)CC2)sc1C | 45.6 |
| COc1cc(Oc2ccc(C(N)=O)cn2)ccc1CN1CCCC1 | 6.938 |
